The text below walks through data of PubChem BioAssay (NCI).

Holding throughout (assay): NCI-60 one-dose screen, 48 h (100 = growth as untreated, 0 = no growth, -100 = all killed)
What all share (conditions): 10 µM unless noted

Assay [1] relates to T-47D breast.
The test system of assay [2] is BT-549 breast.
The subject of assay [3] is MDA-MB-435 melanoma.
Assay [4] relates to SW-620 colon.
Assay [5] concerns MCF7 breast.
Assay [6] relates to HCT-116 colon.
Assay [7] has as its system HCC-2998 colon.
Assay [8] concerns KM12 colon.

This is part of a sample that, as a whole, favours compounds with a hit. Of some 83,000 tested, about 20% had one in any assay.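 Each cell line was grown in a 96-well plate and treated with one concentration of compound for 48 hours. Values below 10 were considered active.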 Unmarked numbers belong to inactive results. The source made the active and inactive calls.

For `Cc1ccc(C(=O)c2ccc(CC(=O)NN3C(=O)c4ccccc4C3=O)n2C)cc1`, the growth in assay [1] is 98.3%; in assay [2], 110%; in assay [3] it was 99.6%; in assay [4], 99.3%; in assay [5], 91.4%; in assay [6], 107%. The growth in assay [7] was 104%; in assay [8] it was 102%.

Take `S=c1[nH]c(=S)c2c(-c3ccccc3)c(-c3ccccc3)oc2[nH]1`: the growth in assay [1] was 91.4%; in assay [2], 119%; in assay [3] it was 97.3%; in assay [4], 101%; in assay [5] it was 94.3%; in assay [6] it was 97.9%. The growth is 101% in assay [7] and 102% in assay [8].

On to `C=C1C(=O)O[C@H]2[C@H]1CC/C(COC(=O)CSCSCC(=O)OC/C1=C/CC[C@@]3(C)O[C@H]3[C@H]3OC(=O)C(=C)[C@@H]3CC1)=C\CC[C@@]1(C)O[C@@H]21`, for which the growth in assay [1] is 20.9%; in assay [2], -5.92% (active); in assay [3], 26.6%; in assay [4], -9.08% (active); in assay [5], 16.7%; in assay [6], -24% (active). Also, the growth was 16.5% in assay [7] and 35.1% in assay [8].

Regarding `COC(=O)CC[C@@H]1O[C@@H](c2ccc(F)cc2)[C@@H](O)[C@H]1O`, the growth in assay [1] was 104%; in assay [2], 105%; in assay [3], 98.4%; in assay [4], 101%; in assay [5], 96%; in assay [6], 89.3%. Further, the growth in assay [7] was 99.6%; in assay [8], 99.7%.

Consider `Cc1ccc2c(-n3nc(C#N)c(C#N)c3N)cc(=O)[nH]c2c1`, for which the growth in assay [1] is 77%; in assay [2], 86.9%; in assay [3], 107%; in assay [4], 99.3%; in assay [5] it was 85.1%; in assay [6] it was 76%. For the same compound, the growth is 139% in assay [7] and 94.8% in assay [8].

On to `Cc1ccc(C(=O)c2ccc(CC(=O)N=Nc3c(O)[nH]c4ccc(Br)cc34)n2C)cc1`, for which the growth in assay [1] was 74.5%; in assay [2], 100%; in assay [3], 98.7%; in assay [4] it was 91.2%; in assay [5], 86.9%; in assay [6], 86%. Besides, the values for the growth in assay [7] and in assay [8] were 124% and 97.9%, respectively.

`C#CCO[C@H]1CC(CC#C)(CC#C)C(=O)[C@@H]2[C@H]1[C@H]1C[C@@H]3[C@@]4(C)CCC[C@@](C)(C(=O)OC)[C@@H]4CC[C@@]23C=C1C(C)C`: the growth in assay [1] is 84%; in assay [2], 101%; in assay [3], 100%; in assay [4], 95.9%; in assay [5] it was 96.1%; in assay [6], 96.1%. Besides, the growth was 103% in assay [7] and 63.1% in assay [8].

As to `CCN(CC)CCN1C(=O)c2cccc3c(/C=C/CN4C(=O)c5cccc6cccc(c56)C4=O)ccc(c23)C1=O`, the growth in assay [1] was 94.8%; in assay [2] it was 89.8%; in assay [3], 103%; in assay [4], 90.4%; in assay [5] it was 4.8% (active); in assay [6], 95.5%. Moreover, the growth in assay [7] was 105%; in assay [8] it was 63.6%.

For `C/C=C(/C)n1cnc2c(Nc3ccccn3)nc(Cl)nc21`, the growth in assay [1] was 93.6%; in assay [2], 103%; in assay [3] it was 107%; in assay [4], 103%; in assay [5], 99.9%; in assay [6], 104%. Further, the growth in assay [7] was 103%; in assay [8], 109%.

On to `CCOc1c(OC)cc2c(c1O)C(=O)N[C@@H]1[C@@H](O)[C@@H](O)[C@H](O)C[C@@H]21`, for which the growth in assay [1] was 92.8%; in assay [2], 99.6%; in assay [3] it was 108%; in assay [4], 107%; in assay [5] it was 92.1%; in assay [6], 104%. The figures for the growth in assay [7] and in assay [8] were 102% and 104%, respectively.

With `COc1ccc(/C=C/C(=O)c2cc(OC)c(OC)c(OC)c2)cc1OCC(=O)Nc1nc2ccc(OC(F)(F)F)cc2s1`, the growth is 24.3% in assay [1]; 25.7% in assay [2]; -51.3% (active) in assay [3]; 6.16% (active) in assay [4]; 4.06% (active) in assay [5]; -75.5% (active) in assay [6]. In addition, the growth in assay [7] is 90.6%; in assay [8], -14.3% (active).

Consider `COc1cc2nc3sc(C(=O)Nc4ccc(C(=O)OC(C)C)cc4)c(C(=O)Nc4ccc(Cl)cc4C)n3c(=O)c2cc1OC`, for which the growth in assay [1] is 46.5%; in assay [2], 96.7%; in assay [3], 76.5%; in assay [4], 38.7%; in assay [5], 52.2%; in assay [6], 76.3%. The growth was 20.5% in assay [7] and 52.3% in assay [8].

Take `N#Cc1c(-c2ccccc2)nc(SCc2nnc(-c3ccc(Cl)cc3)o2)[nH]c1=O`: the growth was 53.8% in assay [1]; 76.3% in assay [2]; 109% in assay [3]; 100% in assay [4]; 91.3% in assay [5]; 83.9% in assay [6]. Moreover, the growth in assay [7] is 103%; in assay [8], 102%.

In the case of `O=C(NC1CC(F)C1)c1cc2cccnc2n1-c1ccc(Cl)c(Cl)c1` (configuration not stated), the growth in assay [1] was 82.6%; in assay [2], 101%; in assay [3] it was 119%; in assay [4], 98.4%; in assay [5], 98.3%; in assay [6], 94.7%. In addition, the values for the growth in assay [7] and in assay [8] were 104% and 98.5%, respectively.

Regarding `Nc1[nH]n2cc(-c3ccc(F)cc3)nc2c1N=Nc1ccc(S(N)(=O)=O)cc1`, the growth is 77.8% in assay [1]; 73.9% in assay [2]; 78.4% in assay [3]; 76.7% in assay [4]; 87.7% in assay [5]; 62.7% in assay [6]. Further, the growth is 90.8% in assay [7] and 73.1% in assay [8].

In the case of `NS(=O)(=O)c1ccc(-c2cc(-c3nnc(SCC(=O)Nc4ccc(C(=O)/C=C/c5ccc(Cl)cc5)cc4)n3-c3ccccc3)c3ccccc3n2)cc1`, the growth in assay [1] is 79.9%; in assay [2], 97.9%; in assay [3], 94%; in assay [4], 97.7%; in assay [5], 70.6%; in assay [6] it was 7.54% (active). The growth in assay [7] was 105%; in assay [8], 92.1%.

Take `N#Cc1cncc(-c2ccc3ncnc(Nc4cccc(Cl)c4)c3c2)c1`: the growth was 56.4% in assay [1]; 69.7% in assay [2]; 93.4% in assay [3]; 97.6% in assay [4]; 75.9% in assay [5]; 36.6% in assay [6]. Besides, the growth was 88.4% in assay [7] and 90.2% in assay [8].

Turning to `C[C@]1(O)CC(=O)[C@]2(O)C3=C(C=C[C@]2(O)C1)C(=O)c1c(O)cccc1C3=O`, the growth in assay [1] is -45.5% (active); in assay [2], 45.2%; in assay [3], -79.8% (active); in assay [4] it was -55.5% (active); in assay [5] it was -60.2% (active); in assay [6], -32.1% (active). The growth in assay [7] is 94.7%; in assay [8], 77.8%.

Take `O=S(=O)(NCCCNc1nccc(-c2c(-c3cccc(F)c3)nc3occn23)n1)c1ccc(F)cc1`: the growth in assay [1] was 6.92% (active); in assay [2], 69.4%; in assay [3], 25.6%; in assay [4], 67.7%; in assay [5], 60.1%; in assay [6] it was 34%. Further, the growth in assay [7] was 77.3%; in assay [8], 40.4%.

Turning to `CN(Cc1ccccc1)c1nc(Cl)c(C2CC(c3ccccc3)=NN2c2ccccc2)s1` (configuration not stated), the growth in assay [1] was 71.9%; in assay [2], 118%; in assay [3], 98%; in assay [4] it was 101%; in assay [5] it was 82.4%; in assay [6] it was 77.7%. In addition, the growth was 93% in assay [7] and 89.7% in assay [8].

For the compound `CCOc1ccc(-n2nc(C(=O)NCc3ccccc3OC)nc2-c2cc(OC)c(OC)c(OC)c2)cc1`, the growth is 17% in assay [1]; 33.9% in assay [2]; 22.1% in assay [3]; 58% in assay [4]; 22.1% in assay [5]; 25.3% in assay [6]. Besides, the growth is 57.5% in assay [7] and 33.8% in assay [8].

For the compound `O=C(C1=Cc2cc3ccccc3n2Cc2cnnn21)c1ccc(O)cc1`, the growth in assay [1] was 44.9%; in assay [2], 54.8%; in assay [3], -7.67% (active); in assay [4], 28.7%; in assay [5], 34.3%; in assay [6], 46.4%. Besides, the growth in assay [7] is 83.8%; in assay [8], 29.5%.

Take `Cc1ccc(S(=O)(=O)OCCCOS(=O)(=O)c2ccc(C)cc2)cc1`: the growth was 99.3% in assay [1]; 96.2% in assay [2]; 101% in assay [3]; 103% in assay [4]; 91.2% in assay [5]; 94.1% in assay [6]. Moreover, the growth is 99.7% in assay [7] and 99.1% in assay [8].

As for `COc1cccc(-c2cc(-c3cccc(Cl)c3)c(C#N)c(=O)[nH]2)c1`, the growth in assay [1] is 80.1%; in assay [2], 53.5%; in assay [3], 4.96% (active); in assay [4], 49.3%; in assay [5], 55.5%; in assay [6] it was 73.9%. Besides, the growth in assay [7] is 98.7%; in assay [8], 57.5%.

In the case of `NC1(CO)COC(c2ccccc2)OC1` (configuration not stated), the growth was 103% in assay [1]; 124% in assay [2]; 117% in assay [3]; 111% in assay [4]; 111% in assay [5]; 115% in assay [6]. Also, the growth was 126% in assay [7] and 107% in assay [8].

In the case of `COc1ccc2c(c1)c(/C(O)=C1\COC(=O)C1=O)cn2Cc1ccc(F)cc1`, the growth in assay [1] is 114%; in assay [2] it was 110%; in assay [3], 109%; in assay [4], 101%; in assay [5], 107%; in assay [6] it was 104%. Further, the growth in assay [7] was 108%; in assay [8] it was 109%.

Take `CC1C(/C=N/NC(N)=S)C(C#N)(C#N)C1(C#N)C#N` (configuration not stated): the growth in assay [1] is 84.6%; in assay [2], 110%; in assay [3], 98.3%; in assay [4] it was 95.8%; in assay [5] it was 97.1%; in assay [6] it was 105%. Also, the growth is 105% in assay [7] and 97% in assay [8].

Regarding `Cc1ccc(Cl)cc1NC(=O)c1sc2nc3c(cc2c1N)C(=O)CCC3`, the growth is 82.9% in assay [1]; 93.5% in assay [2]; -3.04% (active) in assay [3]; 36.5% in assay [4]; 35.6% in assay [5]; 68% in assay [6]. Besides, the growth is 74.9% in assay [7] and 37% in assay [8].

Turning to `O=S(=O)(NCCNc1nccc(-c2c(-c3cccc(O)c3)nc3occn23)n1)c1ccc(Br)cc1`, the growth is 11.3% in assay [1]; 45.1% in assay [2]; 13.1% in assay [3]; 34.8% in assay [4]; 17.7% in assay [5]; 10.2% in assay [6]. Moreover, the growth in assay [7] was 50.7%; in assay [8], 27%.

Take `CC(=O)/C(=C/c1ccc([N+](=O)[O-])cc1)C(=O)c1ccccc1`: the growth in assay [1] is 67.6%; in assay [2], 89.8%; in assay [3], 77.3%; in assay [4], 65.4%; in assay [5] it was 29.2%; in assay [6], 35.7%. The growth in assay [8] is 58.9%.

Take `NC1=Nc2cc(OCCCCN3Cc4ccccc4C3)c(OCC3CC3)cc2C12CCCC2`: the growth in assay [1] is -46.9% (active); in assay [2] it was 82.2%; in assay [3], 5.33% (active); in assay [4] it was 3.2% (active); in assay [5], 10.6%; in assay [6] it was 11.3%. Also, the growth in assay [7] was -58.2% (active); in assay [8], 46.5%.
